# Reference: PubChem BioAssay (EPA / NIEHS)
# Values joined by “and” are separate entries in the source; they are usually repeats but may differ in a detail not shown here. Equal values may be shown once. The source holds several records for some structures; these can differ, active in one and inactive in another. Active and inactive are the calls of the source. Rule for the calls: active = hit-call score of the fitted dose curve at least 0.9, where 1 is the maximum; inactive = score below 0.9.
# Read-out: Interleukin 17A (IL17A), IL17A (gene 3605)
# Assay: BSK_BT_xIL17A: BioMAP Diversity Plus: BT Assay for Interleukin 17A (IL17A) Biomarker Activity (AID 2284229)
# Details: primary human B cells with PBMC
# Method in brief: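 Luminex xMAP readout of secreted IL-17A; human B cell + PBMC co-culture; 24 h post-dose; positive-direction fit vs DMSO negative control.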
# Sequence of Tumor necrosis factor (Homo sapiens) (P01375 whole entry, looked up): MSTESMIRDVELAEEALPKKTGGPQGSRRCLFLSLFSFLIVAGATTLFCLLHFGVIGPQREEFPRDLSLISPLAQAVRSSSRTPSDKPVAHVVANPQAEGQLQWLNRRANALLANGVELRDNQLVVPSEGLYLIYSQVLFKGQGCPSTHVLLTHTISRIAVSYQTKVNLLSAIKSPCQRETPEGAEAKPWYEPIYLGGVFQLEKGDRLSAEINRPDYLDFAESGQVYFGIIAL
Structure (SMILES),outcome,AC50
CCOC(=O)C1=NOC(c2ccccc2)(c2ccccc2)C1,inactive,–
CC1(C)CC(O)CC(C)(C)N1[O],inactive,–
CCCCCCOC(=O)CCCCC(=O)OCCCCCC,inactive,–
C=CC(=O)OCC(C)OCC(C)OCC(C)OC(=O)C=C (stereo not given),–,7.92 µM (active)
CC(C)CCCCCOC(=O)CS,inactive,–
CCCCCCC=O,inactive,–
CCCCCCCCC(CO)CCCCCC (stereo not given),inactive,–
CCCCCCCO,inactive,–
CCOC(=O)/C=C\C(=O)OCC,inactive,–
CCOC(=O)C1=NN(c2ccc(Cl)cc2Cl)C(C)(C(=O)OCC)C1 (stereo not given),inactive,–
Fc1ccc(Br)cc1,inactive,–
C=CC(=O)OCCCCCCOC(=O)C=C,–,6.04 µM (active)
C=CCCCCCCCCC=O,inactive,–
CC(c1cc(C(C)(C)C)cc(C(C)(C)C)c1O)c1cc(C(C)(C)C)cc(C(C)(C)C)c1O,–,17.2 µM (active)
CCc1cccc(C)c1N(C(=O)CS(=O)(=O)O)C(C)COC (stereo not given),inactive,–
CCN1CN(CC)CN(CC)C1,inactive,–
COc1ccc(C(=O)/C(Br)=C\C(=O)O)cc1,–,24.3 µM (active) and 25.6 µM (active)
CC=C(C)C=CC=C(C)C,inactive,–
CC/C=C\C/C=C\C/C=C\CCCCCCCC(=O)OC,–,12 µM (active)
CC(Cl)COP(=O)(OCC(C)Cl)OCC(C)Cl (stereo not given),inactive,–
O=C(O)C(F)(F)C(F)(F)C(F)(F)C(F)(F)C(=O)O,inactive,–
C[N+](C)(C)CCCNS(=O)(=O)C(F)(F)C(F)(F)C(F)(F)C(F)(F)C(F)(F)C(F)(F)C(F)(F)C(F)(F)F,–,30 µM (active)

# Read-out: Tumor necrosis factor (Homo sapiens) (UniProt P01375)
# Assay: BSK_BT_xTNFa: BioMAP Diversity Plus: BT Assay for Tumor necrosis factor alpha (TNF-alpha) Biomarker Activity (AID 2284230)
# Details: primary human B cells with PBMC
# Method in brief: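 Human primary co-culture of B cells and peripheral blood mononuclear cells; TNF-alpha in supernatant, 24 h post-dose, Luminex multiplex; DMSO = baseline.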
Structure (SMILES),outcome,AC50
CCOC(=O)C1=NOC(c2ccccc2)(c2ccccc2)C1,inactive,–
CC1(C)CC(O)CC(C)(C)N1[O],inactive,–
CCCCCCOC(=O)CCCCC(=O)OCCCCCC,inactive,–
C=CC(=O)OCC(C)OCC(C)OCC(C)OC(=O)C=C (stereo not given),–,10.3 µM (active)
CC(C)CCCCCOC(=O)CS,inactive,–
CCCCCCC=O,inactive,–
CCCCCCCCC(CO)CCCCCC (stereo not given),inactive,–
CCCCCCCO,inactive,–
CCOC(=O)/C=C\C(=O)OCC,inactive,–
CCOC(=O)C1=NN(c2ccc(Cl)cc2Cl)C(C)(C(=O)OCC)C1 (stereo not given),inactive,–
Fc1ccc(Br)cc1,inactive,–
C=CC(=O)OCCCCCCOC(=O)C=C,–,13.1 µM (active)
C=CCCCCCCCCC=O,inactive,–
CC(c1cc(C(C)(C)C)cc(C(C)(C)C)c1O)c1cc(C(C)(C)C)cc(C(C)(C)C)c1O,–,26.5 µM (active)
CCc1cccc(C)c1N(C(=O)CS(=O)(=O)O)C(C)COC (stereo not given),inactive,–
CCN1CN(CC)CN(CC)C1,inactive,–
COc1ccc(C(=O)/C(Br)=C\C(=O)O)cc1,–,31.3 µM (active) and 29.5 µM (active)
CC=C(C)C=CC=C(C)C,–,27.7 µM (active)
CC/C=C\C/C=C\C/C=C\CCCCCCCC(=O)OC,–,27.8 µM (active)
CC(Cl)COP(=O)(OCC(C)Cl)OCC(C)Cl (stereo not given),inactive,–
O=C(O)C(F)(F)C(F)(F)C(F)(F)C(F)(F)C(=O)O,inactive,2.64 µM (active)
C[N+](C)(C)CCCNS(=O)(=O)C(F)(F)C(F)(F)C(F)(F)C(F)(F)C(F)(F)C(F)(F)C(F)(F)C(F)(F)F,–,30 µM (active) and 20.4 µM (active)
